In PubChem BioAssay (NCATS):
Where “and” joins values, the source holds several entries; their conditions need not be identical. Identical values can stand only once. Records with an inconclusive call do not appear. Calls of active or inactive are those of the source. Unless noted, calls come from the whole dose curve; as a rule, active = well fitted curve in the direction sought with a large enough effect; inconclusive = small, poorly fitted or top-dose-only effect, or another doubt; inactive = no such curve, though single readings can be large; an effect the other way counts as inactive or inconclusive.

Experiments:
[1] = target: Cytochrome P450 1A2 (Homo sapiens) (UniProt P05177); test: p450-cyp1a2 (AID 410; calls by dose curve; note: potency is the fitted concentration of half-maximal effect;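 for activity change, negative = inhibition: -100% = full effect of reference inhibitor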)
Procedure, shortened: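 20nM CYP1A2 with 100uM Luciferin-ME (at Km) in 100mM KPO4; compound preincubated 10 min, NADPH regeneration added, 60 min at room temperature. Luciferin quantified by luminescence after detection reagent; normalized to 57 uM furafylline.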

[2] = target: Glucocorticoid receptor (Homo sapiens) (UniProt P04150); test: GR-GFP Redistribution (AID 450;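 active = compounds whose dose series gives a full or clear partial fitted curve of increased nuclear translocation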; note: potency is the fitted concentration of half-maximal effect); conditions: U2OS GR-GFP nuclear translocation, laser cytometry, 2 h
[3] = target: Glucocorticoid receptor (Homo sapiens) (UniProt P04150); test: GR-EFC Redistribution (AID 451; calls by dose curve; note: potency is the fitted concentration of half-maximal effect); conditions: CHO-K1 GR-EFC translocation, beta-gal luminescence, 2 h
Procedure, shortened: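 CHO-K1 cells stably expressing nuclear-localized β-gal enzyme acceptor and GR fused C-terminally to the enzyme donor fragment; ligand-driven nuclear translocation restores β-gal by complementation. Compounds titrated up to 46 uM final, 2 h at 37 °C; luminescence read.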

[4] = target: Mitogen-activated protein kinase 10 (Mus musculus) (UniProt Q61831); test: JNK3 AlphaScreen Assay (AID 530; active = well fitted curve in either direction with a large enough effect, not every such curve was filed as active;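 note: kinase came from lysate of stimulated human HepG2 cells; signal reports phosphorylation of biotinylated GST-cJun 1-79 at Ser73 with 10 µM ATP; % is set by controls: 0 for no effect and ±100 for the full control effect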)
Procedure, shortened: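 Inhibitors reduce antibody binding to phosphorylated biotin-cJun, lowering AlphaScreen luminescence. Lysates from HepG2 cells pre-activated by IL-1beta plus TNF-alpha supplied JNK3; compounds were titrated.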

[5] = qHTS Assay for Lipid Storage Modulators (AID 1519; calls by dose curve); conditions: Drosophila S3 cells, BODIPY lipid droplet/cell ratio, laser cytometry, cells loaded with oleic acid
Procedure, shortened: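 Cells seeded at 5,000 per well were treated with compounds over a concentration series and loaded with oleic acid (400 uM, as added). Lipid droplet fluorescence (488 nm excitation, 500-530 nm channel) was read by laser-scanning cytometry and normalized to 20 uM Triacsin C.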

[6] = target: Ubiquitin carboxyl-terminal hydrolase 1 (Homo sapiens) (UniProt O94782); test: Inhibitors of USP1/UAF1: Pilot qHTS (AID 504865);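 note: rhodamine fluorescence freed from ubiquitin-rhodamine substrate followed over time; top concentration of the series differs between compounds; % is set by controls: 0 for no effect and ±100 for the full control effect; nearly all actives have a fitted effect of over 35% in size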
Procedure, shortened: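 Enzyme-free wells gave the negative control, while test wells held 1nM USP1/UAF1 preincubated with compound for 15 min at room temperature. Ub-Rho at 150nM final started the reaction, and fluorescence at 480/540 nm was recorded kinetically.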

[7] = target: DNA dC->dU-editing enzyme APOBEC-3G (Homo sapiens) (UniProt Q9HC16); test: qHTS for inhibitors of Vif-A3G interactions: Validation (AID 588379); note: 0% is about no effect
Procedure, shortened: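 HeLa cells stably expressing Vif and A3G-eYFP, 700 cells/well, incubated overnight at 37 deg C, then exposed to compound overnight at 37 deg C. Inhibition of Vif-mediated degradation read as increased yellow fluorescence (Ex 488/Em 500-530) by laser-scanning cytometry.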

[8] = test system: Zika virus NS2B-NS3 protease; test: Primary screen GU AMC qHTS for Zika virus inhibitors (AID 1347154);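 note: 0% = no-inhibitor control and -100% = no-enzyme control; nearly all actives have a fitted effect of over 70% in size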
Procedure, shortened: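 Unlinked Zika NS2B hydrophilic domain/NS3 protease domain noncovalent complex (25 nM final) in 10 mM Tris-HCl pH 8.0, 0.01% Tween 20, with AMC peptide substrate. Fluorescence (ex 340, em 450 nm) change over 15 min, room temperature; percent inhibition fitted to 4-parameter Hill equation.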

[9] = Primary qHTS for small molecule stabilizers of the endoplasmic reticulum resident proteome: Secreted ER Calcium Modulated Protein (SERCaMP) assay (AID 1508630); note: % is set by controls: 0 for no effect and ±100 for the full control effect
Procedure, shortened: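 GLuc-SERCaMP-expressing SH-SY5Y cells, pretreated 16 h with compound, are challenged with thapsigargin to empty ER calcium stores; after 4 h, coelenterazine is added directly to the medium and luminescence is imaged.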

[10] = NFAT Signaling Pathway (AID 444; active = well fitted curve in either direction with a large enough effect, not every such curve was filed as active;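 note: carbachol stimulus at about its EC50 of 1 µM final; % is set by controls: 0 for no effect and ±100 for the full control effect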); conditions: Jurkat NFAT-bla M1, carbachol, beta-lactamase ratio, 5 h
Procedure, shortened: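 Jurkat cells carrying an NFAT-driven β-lactamase reporter and co-transfected muscarinic M1 receptor were treated with compound plus carbachol (1 uM final, an EC50 level) for 5 h at 37 °C. CCF4 loading followed for 1 h at RT; 460/530 nm ratio gave %activity.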

[11] = Stat Signaling Pathway (AID 446; active = well fitted curve in either direction with a large enough effect, not every such curve was filed as active;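 note: ME-180 cervical cancer cells given 40 pM IL-6 alongside compound; SIE-controlled beta-lactamase reporter measured as 460/530 nm FRET emission ratio; % is set by controls: 0 for no effect and ±100 for the full control effect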); conditions: ME-180 SIE beta-lactamase reporter, IL-6 stimulated, 5 h
Procedure, shortened: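 Reporter line: ME-180 cervical carcinoma, SIE-beta-lactamase. Treatment: compound with 40 pM IL-6, 5 hrs, 37 C, in low-serum OPTI-MEM with 10 mM HEPES pH 7.3. Detection: 460/530 nm fluorescence.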

[12] = target: 3',5'-cyclic-AMP phosphodiesterase 4B (Homo sapiens) (UniProt Q07343); test: qHTS Assay for Inhibitors of PDE-IV (AID 607; active = well fitted activation curve with a large enough effect in the main read-out, with a control signal flat, not every such curve was filed as active; note: % of control where 0% means no effect)
Procedure, shortened: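 Cell-based read-out of cAMP via a modified cyclic nucleotide-gated channel and membrane potential dye (535/590 nm) in HEK293 cells expressing PDE4 endogenously. Compounds tested up to 22.9 uM final; 100 uM RO 20-1724 reference.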

[13] = target: Guanine nucleotide-binding protein G(i) subunit alpha-1 (Homo sapiens) (UniProt P63096); test: qHTS Assay for Inhibitors of RGS12 GoLoco Motif Activity (Green Fluorophore) (AID 879);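 note: 0% = labeled peptide with Gαi1 and full inhibition = labeled peptide alone without protein; negative values mean loss of peptide binding seen as reduced polarization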
Procedure, shortened: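 Fluorescence polarization assay: 50 nM Gαi1 with 10 nM FITC-labeled RGS12 GoLoco peptide in 10 mM Tris pH 7.5, 150 mM NaCl, 0.1 mM GDP, 0.05% NP40, 10 min at room temperature with compound.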

[14] = target: Cytochrome P450 3A4 (Homo sapiens) (UniProt P08684); test: qHTS Assay for Activators of Cytochrome P450 3A4 (AID 885); note: nearly all actives have a fitted effect of over 65% in size
Procedure, shortened: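 Signal was normalized against complete inhibition by 57 uM ketoconazole. The reaction used 20nM CYP3A4 with 25uM Luciferin-PPXE, 10-min compound preincubation and a 60-min NADPH-supported step at RT.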

[15] = target: Pyruvate kinase (Leishmania mexicana) (UniProt Q27686); test: qHTS Validation Assay for Inhibitors of Leishmania Mexicana Pyruvate Kinase (AID 945);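 note: 0% = DMSO only neutral control wells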
Procedure, shortened: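 Compounds are tested as eight-point concentration series. Reactions contain 0.2 nM LmPYK E451W, 0.5 mM PEP, 0.1 mM ADP, 7 mM MgCl2 and 50 mM KCl at pH 7.2, run 1 h at room temperature, then read by PKLight luminescence.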

[16] = target: Pyruvate kinase PKM (Homo sapiens) (UniProt P14618); test: qHTS Assay for Activators of Human Muscle Pyruvate Kinase (AID 954; active = well fitted curve in the direction sought with a large enough effect, not every such curve was filed as active;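 note: 0% = uninhibited enzyme and -100% = no enzyme or full thiadiazolimine inhibition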)
Procedure, shortened: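 Human PKM2 activity is measured as ATP generation, detected by luciferase-coupled luminescence. The enzyme (0.1 nM) acts on 0.5 mM PEP and 0.1 mM ADP for 1 h at ambient temperature; data are normalized to uninhibited and full-inhibition wells.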

[17] = target: Alpha-galactosidase A (Homo sapiens) (UniProt P06280); test: Counterscreen for Glucocerebrosidase Inhibitors: qHTS Assay for Human alpha-Galactosidase at pH 4.5 (AID 992); note: 0% is about no effect
Procedure, shortened: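 Quantitative HTS: compounds tested from 0.7 nM up to 77 uM against 2 nM enzyme with 80 uM 4-MU alpha-D-galactopyranoside. The 20 min room-temperature reaction is stopped with 1M NaOH/1M glycine, pH 10.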

[18] = target: alpha-glucosidase (Oryza sativa, rice) (UniProt Q653V4); test: Counterscreen for Glucocerebrosidase Inhibitors: qHTS Assay for Rice alpha-Glucosidase at pH 5.0 (AID 997);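 note: 0% = full activity with enzyme and -100% = basal without enzyme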
Procedure, shortened: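 Rice alpha-glucosidase (4 nM final) with 400 uM 4-methylumbelliferyl-alpha-D-glucopyranoside in citrate buffer pH 5.0, 20 min at room temperature, stopped at pH 10; fluorescence 365/440 nm, compounds 0.7 nM–77 uM, AC50 from Hill fits.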

[19] = AP1 Signaling Pathway (AID 357; active = well fitted curve in either direction with a large enough effect, not every such curve was filed as active); conditions: ME-180 (cervical carcinoma) AP-1-bla reporter, EGF-induced, beta-lactamase ratio, 5 h
Procedure, shortened: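 Titration-series screen for positive or negative modulators of EC50 EGF-induced signaling in ME-180 cells carrying an AP-1-driven beta-lactamase reporter. After 5 hours at 37 degrees Celsius, CCF4 460nm/530nm emission ratio gave %Activity; AC50 values derived.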

[20] = qHTS Assay for Identification of Small Molecule Agonists for Thrombopoietin (TPO) Signaling Pathway (AID 917); note: % is set by controls: 0 for no effect and ±100 for the full control effect
Procedure, shortened: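 IL-3-dependent murine pro-B Ba/F3 cells, stably transfected with human TPO receptor and GpIIb-promoter luciferase, are incubated 24 hrs at 37 C with test compound and 26 pM TPO; luciferase signal is read after 10 min at room temperature.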

[21] = measured here: cell count channel max response
[22] = measured here: lipid channel max response

Chain of Alpha-galactosidase A (Homo sapiens) (P06280 whole entry, looked up): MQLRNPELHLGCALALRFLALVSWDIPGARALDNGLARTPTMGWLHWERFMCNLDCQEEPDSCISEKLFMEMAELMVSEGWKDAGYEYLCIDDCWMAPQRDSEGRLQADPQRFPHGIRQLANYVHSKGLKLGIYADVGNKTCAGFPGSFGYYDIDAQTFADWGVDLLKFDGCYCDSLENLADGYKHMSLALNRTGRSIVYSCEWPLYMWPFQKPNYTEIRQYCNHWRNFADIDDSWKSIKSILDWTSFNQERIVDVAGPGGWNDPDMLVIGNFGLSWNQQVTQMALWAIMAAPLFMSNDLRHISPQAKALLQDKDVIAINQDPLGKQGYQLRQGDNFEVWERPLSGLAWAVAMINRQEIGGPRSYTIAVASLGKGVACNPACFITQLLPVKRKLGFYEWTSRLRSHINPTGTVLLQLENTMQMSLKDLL
Chain of Glucocorticoid receptor (Homo sapiens) (P04150 whole entry, looked up, the tested form may be a part): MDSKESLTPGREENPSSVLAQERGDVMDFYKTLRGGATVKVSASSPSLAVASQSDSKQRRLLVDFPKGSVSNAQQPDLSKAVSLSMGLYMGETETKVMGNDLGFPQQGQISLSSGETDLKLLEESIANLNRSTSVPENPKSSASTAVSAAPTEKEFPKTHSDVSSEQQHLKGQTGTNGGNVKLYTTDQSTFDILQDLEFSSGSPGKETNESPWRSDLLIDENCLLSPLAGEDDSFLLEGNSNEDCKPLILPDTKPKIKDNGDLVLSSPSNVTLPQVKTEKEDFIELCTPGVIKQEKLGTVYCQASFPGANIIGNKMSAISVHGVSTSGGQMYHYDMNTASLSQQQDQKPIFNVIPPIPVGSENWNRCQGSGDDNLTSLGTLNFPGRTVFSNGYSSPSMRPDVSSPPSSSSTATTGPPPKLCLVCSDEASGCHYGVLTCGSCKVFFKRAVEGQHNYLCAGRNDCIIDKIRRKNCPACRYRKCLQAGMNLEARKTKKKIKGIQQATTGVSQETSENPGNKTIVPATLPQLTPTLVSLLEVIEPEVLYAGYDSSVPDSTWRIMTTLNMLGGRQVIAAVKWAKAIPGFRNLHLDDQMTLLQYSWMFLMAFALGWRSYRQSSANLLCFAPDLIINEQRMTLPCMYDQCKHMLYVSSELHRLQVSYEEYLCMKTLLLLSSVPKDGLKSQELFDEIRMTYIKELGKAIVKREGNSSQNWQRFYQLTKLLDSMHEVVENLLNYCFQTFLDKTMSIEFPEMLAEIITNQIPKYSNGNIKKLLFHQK
Chain of DNA dC->dU-editing enzyme APOBEC-3G (Homo sapiens) (Q9HC16 whole entry, looked up): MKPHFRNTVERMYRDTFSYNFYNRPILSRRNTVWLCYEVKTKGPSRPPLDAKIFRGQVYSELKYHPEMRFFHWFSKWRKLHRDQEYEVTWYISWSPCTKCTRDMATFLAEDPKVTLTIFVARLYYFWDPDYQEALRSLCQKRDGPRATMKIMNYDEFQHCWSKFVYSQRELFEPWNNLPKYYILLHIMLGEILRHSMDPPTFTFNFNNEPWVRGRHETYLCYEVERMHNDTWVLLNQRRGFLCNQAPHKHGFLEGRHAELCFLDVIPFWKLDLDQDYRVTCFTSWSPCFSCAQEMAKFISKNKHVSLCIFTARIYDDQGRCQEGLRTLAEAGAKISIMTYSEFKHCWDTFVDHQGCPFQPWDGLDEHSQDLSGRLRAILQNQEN
Chain of 3',5'-cyclic-AMP phosphodiesterase 4B (Homo sapiens) (Q07343 whole entry, looked up): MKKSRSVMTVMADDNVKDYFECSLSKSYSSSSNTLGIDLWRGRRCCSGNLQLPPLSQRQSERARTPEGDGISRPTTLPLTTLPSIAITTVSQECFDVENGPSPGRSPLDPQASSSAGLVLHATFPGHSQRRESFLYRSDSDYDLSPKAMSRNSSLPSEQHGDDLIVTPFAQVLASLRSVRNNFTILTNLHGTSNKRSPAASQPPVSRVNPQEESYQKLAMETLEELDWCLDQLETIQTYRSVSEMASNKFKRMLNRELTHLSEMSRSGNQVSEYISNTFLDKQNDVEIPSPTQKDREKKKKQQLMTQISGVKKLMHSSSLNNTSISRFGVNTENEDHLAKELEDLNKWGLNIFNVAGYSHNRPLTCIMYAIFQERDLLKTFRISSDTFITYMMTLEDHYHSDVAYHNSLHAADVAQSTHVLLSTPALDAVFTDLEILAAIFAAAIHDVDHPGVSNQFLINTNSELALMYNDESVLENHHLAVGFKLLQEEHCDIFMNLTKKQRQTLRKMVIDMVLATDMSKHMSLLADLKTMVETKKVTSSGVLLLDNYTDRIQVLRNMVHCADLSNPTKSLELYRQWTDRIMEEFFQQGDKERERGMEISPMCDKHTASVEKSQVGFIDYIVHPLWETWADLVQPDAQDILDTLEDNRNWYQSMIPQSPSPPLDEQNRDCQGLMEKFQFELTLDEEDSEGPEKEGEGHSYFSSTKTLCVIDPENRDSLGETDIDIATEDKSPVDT
Chain of Pyruvate kinase PKM (Homo sapiens) (P14618 whole entry, looked up): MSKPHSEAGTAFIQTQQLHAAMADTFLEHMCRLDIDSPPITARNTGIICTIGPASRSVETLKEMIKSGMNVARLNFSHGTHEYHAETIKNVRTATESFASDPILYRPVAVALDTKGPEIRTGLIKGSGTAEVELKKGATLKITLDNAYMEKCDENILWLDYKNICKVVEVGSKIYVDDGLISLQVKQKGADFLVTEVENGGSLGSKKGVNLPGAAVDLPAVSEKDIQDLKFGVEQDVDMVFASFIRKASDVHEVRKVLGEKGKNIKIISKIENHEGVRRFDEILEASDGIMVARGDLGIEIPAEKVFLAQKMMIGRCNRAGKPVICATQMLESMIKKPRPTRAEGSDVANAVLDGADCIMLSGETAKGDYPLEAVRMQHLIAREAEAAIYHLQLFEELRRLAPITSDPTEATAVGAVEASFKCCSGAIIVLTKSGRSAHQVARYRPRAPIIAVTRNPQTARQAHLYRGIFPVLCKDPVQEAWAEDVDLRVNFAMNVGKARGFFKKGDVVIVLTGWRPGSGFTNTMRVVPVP
Chain of Guanine nucleotide-binding protein G(i) subunit alpha-1 (Homo sapiens) (P63096 whole entry, looked up): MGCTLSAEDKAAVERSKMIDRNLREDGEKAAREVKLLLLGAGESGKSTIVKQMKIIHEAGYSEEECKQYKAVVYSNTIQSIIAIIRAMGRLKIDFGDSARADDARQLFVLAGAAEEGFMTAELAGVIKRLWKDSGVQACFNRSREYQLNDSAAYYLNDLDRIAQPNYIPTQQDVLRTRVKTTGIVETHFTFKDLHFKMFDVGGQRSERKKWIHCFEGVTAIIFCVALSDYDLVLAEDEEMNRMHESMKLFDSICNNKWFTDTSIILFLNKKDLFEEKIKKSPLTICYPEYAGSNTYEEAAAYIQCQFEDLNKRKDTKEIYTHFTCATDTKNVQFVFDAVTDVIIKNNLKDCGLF
Chain of Cytochrome P450 1A2 (Homo sapiens) (P05177 whole entry, looked up): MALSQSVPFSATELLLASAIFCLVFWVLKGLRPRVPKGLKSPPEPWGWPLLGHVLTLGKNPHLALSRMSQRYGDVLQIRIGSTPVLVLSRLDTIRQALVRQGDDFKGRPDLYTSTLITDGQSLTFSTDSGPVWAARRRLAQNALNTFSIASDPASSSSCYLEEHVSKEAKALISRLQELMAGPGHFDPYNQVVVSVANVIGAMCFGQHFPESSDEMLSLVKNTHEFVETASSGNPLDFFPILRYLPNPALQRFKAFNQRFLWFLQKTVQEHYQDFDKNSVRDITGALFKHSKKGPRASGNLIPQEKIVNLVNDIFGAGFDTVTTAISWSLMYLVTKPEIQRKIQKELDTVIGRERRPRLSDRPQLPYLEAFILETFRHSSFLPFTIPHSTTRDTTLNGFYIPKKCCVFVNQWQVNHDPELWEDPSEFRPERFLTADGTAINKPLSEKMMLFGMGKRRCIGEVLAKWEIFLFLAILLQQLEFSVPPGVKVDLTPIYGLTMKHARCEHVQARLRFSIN
Chain of Ubiquitin carboxyl-terminal hydrolase 1 (Homo sapiens) (O94782 whole entry, looked up): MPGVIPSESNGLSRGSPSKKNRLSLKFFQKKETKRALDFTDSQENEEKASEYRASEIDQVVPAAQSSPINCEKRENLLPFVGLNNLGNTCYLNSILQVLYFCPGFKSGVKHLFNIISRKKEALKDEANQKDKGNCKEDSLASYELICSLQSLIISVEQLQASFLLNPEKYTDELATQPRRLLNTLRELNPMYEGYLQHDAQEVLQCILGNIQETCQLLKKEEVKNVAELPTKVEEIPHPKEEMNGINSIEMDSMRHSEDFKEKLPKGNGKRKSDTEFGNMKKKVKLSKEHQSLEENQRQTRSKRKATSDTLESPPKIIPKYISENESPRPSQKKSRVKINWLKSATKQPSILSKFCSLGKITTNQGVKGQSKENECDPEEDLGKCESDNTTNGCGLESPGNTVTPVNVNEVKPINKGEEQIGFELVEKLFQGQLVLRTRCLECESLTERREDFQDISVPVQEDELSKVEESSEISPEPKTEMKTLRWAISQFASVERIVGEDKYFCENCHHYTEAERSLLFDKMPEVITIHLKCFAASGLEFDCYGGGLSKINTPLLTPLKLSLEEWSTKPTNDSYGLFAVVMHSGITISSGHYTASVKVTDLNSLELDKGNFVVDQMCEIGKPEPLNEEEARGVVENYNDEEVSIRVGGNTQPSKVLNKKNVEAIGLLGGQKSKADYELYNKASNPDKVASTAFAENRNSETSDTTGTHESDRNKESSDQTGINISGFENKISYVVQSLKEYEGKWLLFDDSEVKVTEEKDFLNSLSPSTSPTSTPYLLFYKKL
Chain of Pyruvate kinase (Leishmania mexicana) (Q27686 2-499 E452W): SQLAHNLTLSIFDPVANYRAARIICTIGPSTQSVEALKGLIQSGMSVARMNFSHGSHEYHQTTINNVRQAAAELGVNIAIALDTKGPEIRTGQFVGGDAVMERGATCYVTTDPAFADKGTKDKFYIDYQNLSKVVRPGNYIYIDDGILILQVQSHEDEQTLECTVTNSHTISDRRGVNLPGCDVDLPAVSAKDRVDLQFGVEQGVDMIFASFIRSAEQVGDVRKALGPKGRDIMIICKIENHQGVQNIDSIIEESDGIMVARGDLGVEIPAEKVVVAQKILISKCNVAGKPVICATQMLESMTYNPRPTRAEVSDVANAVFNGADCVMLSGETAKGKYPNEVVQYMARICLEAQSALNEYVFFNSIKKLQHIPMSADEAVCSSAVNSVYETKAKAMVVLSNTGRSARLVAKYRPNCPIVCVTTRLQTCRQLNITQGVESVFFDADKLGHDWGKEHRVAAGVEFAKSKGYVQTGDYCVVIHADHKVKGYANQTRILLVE

NCCC(=O)O
-17.6%: max response [5, 21]
inactive: Potency [1] | Potency [2] > 46 µM | Potency [3] > 46 µM | Potency [4] | activity change, negative = inhibition ([5]; at 57.5 µM (top of the series)) -2.51% | Potency [6] | Potency [7] | Potency [8] | Potency [9]
-21.9%: max response [5, 22]

C[C@@](N)(C(=O)O)c1ccc(P(=O)(O)O)cc1
active: Potency [1] 39.8 µM
inactive: Potency [2] > 46 µM | Potency [3] > 46 µM | Potency [4] | activity change, negative = inhibition ([5]; at 57.5 µM (top of the series)) -5.17% | Potency [6] | Potency [7] | Potency [8] | Potency [9]
0.435%: max response [5, 21]
-4.21%: max response [5, 22]

CCC(=O)N[C@@H]1Cc2ccccc2[C@@H](c2ccccc2)C1
13.4%: max response [5, 21]
28.8%: max response [5, 22]
inactive: Potency [2] > 46 µM | Potency [3] > 46 µM | activity change, negative = inhibition ([5]; at 57.5 µM (top of the series)) 10.8% | Potency [7] | Potency [8] | Potency [9]
active: Potency [1] 15.8 µM

C[C@@H](CCc1ccc(O)cc1)NCCc1ccc(O)c(O)c1
2.79%: max response [5, 22]
1.22%: max response [5, 21]
inactive: Potency [1] | activity change, negative = inhibition ([10]; at 17.2 µM (top of the series)) -17.4% | activity change, negative = inhibition ([10]; at 38 µM (top of the series)) -12.7% | activity, negative = inhibition ([11]; at 17.2 µM (top of the series)) 13.9% | activity, negative = inhibition ([11]; at 38 µM (top of the series)) -16.8% | Potency [2] > 46 µM and > 20.6 µM | Potency [3] > 46 µM and > 20.6 µM | Potency [12] | outcome [13] | Potency [14] | Potency [15] | outcome [16] | outcome [17] | outcome [18] | activity change, negative = inhibition ([5]; at 25.7 µM (top of the series)) 0.472% | Potency [6] | Potency [7] | Potency [8] | Potency [9]

CC(C)NC[C@H](O)c1ccc(NS(C)(=O)=O)cc1
-18.8% and 17.8%: max response [5, 22]
inactive: activity change, negative = inhibition ([19]; at 17.2 µM (top of the series)) -5.04% | activity change, negative = inhibition ([19]; at 38 µM (top of the series)) -0.189% | activity change, negative = inhibition ([10]; at 38 µM (top of the series)) -7.39% | activity, negative = inhibition ([11]; at 17.2 µM (top of the series)) -2.38% | activity, negative = inhibition ([11]; at 38 µM (top of the series)) 2.96% | Potency [2] > 46 µM and > 20.6 µM | Potency [3] > 46 µM and > 20.6 µM | Potency [4] | Potency [12] | outcome [13] | Potency [20] | Potency [15] | outcome [16] | outcome [17] | outcome [18] | activity change, negative = inhibition ([5]; at 25.7 µM (top of the series)) -2.05% | activity change, negative = inhibition ([5]; at 57.5 µM (top of the series)) -2.56% | Potency [6] | Potency [7] | Potency [8] | Potency [9]
-18.7% and 20.5%: max response [5, 21]

O=C(NCCNC[C@@H](O)COc1ccc(O)cc1)N1CCOCC1
-11.7% and -2.05%: max response [5, 21]
inactive: activity change, negative = inhibition ([10]; at 17.2 µM (top of the series)) -2.05% | activity change, negative = inhibition ([10]; at 38 µM (top of the series)) -2.2% | activity, negative = inhibition ([11]; at 17.2 µM (top of the series)) 6.36% | activity, negative = inhibition ([11]; at 38 µM (top of the series)) -6.64% | Potency [2] > 46 µM and > 20.6 µM | Potency [3] > 46 µM and > 20.6 µM | Potency [4] | Potency [12] | outcome [13] | Potency [20] | Potency [15] | outcome [16] | outcome [17] | outcome [18] | activity change, negative = inhibition ([5]; at 25.7 µM (top of the series)) -1.5% | activity change, negative = inhibition ([5]; at 57.5 µM (top of the series)) -3.4% | Potency [6] | Potency [7] | Potency [8] | Potency [9]
-12.6% and -5.19%: max response [5, 22]
